From PubChem
Shown are actives, neighbours in structure and some others; about 2.4% of the full set was active somewhere.
ClpP mod = qHTS Assay for Activators of ClpP; ATP-dependent Clp protease proteolytic subunit (Bacillus subtilis (strain 168)), P80244; purified B. subtilis ClpP, FRET peptide cleavage, 20 min; Potency, µM (titrated, usually from 57.5 µM), for inactives: at the highest dose activity change, negative = active; hit rate 1.9% among 340,000; active means well fitted falling curve with a large enough effect; inconclusive means small, poorly fitted or top-dose-only effect; inactive means no such curve, though single readings can be large or run the other way; further: the source files actives as falling curves though it sought activators and does not explain the sign; nearly all actives have a fitted effect of over 65% in size
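Purified B. subtilis ClpP, 10 microg/mL final in Tris/HCl pH8 with KCl, BSA, glycerol and Tween-20, cleaved an Abz/nitrotyrosine-quenched decapeptide. Fluorescence (ex 320, em 430) was read at 0 and 20 min at room temperature. Delta was normalized to 5.8 microM ADEP and DMSO/no-enzyme controls.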
12-LOX inh = Primary qHTS assay for inhibitors of human arachidonate 12S-lipoxygenase (ALOX12): Round 2. purified 12hLO, xylenol orange hydroperoxide absorbance. hit rate 1.1% among 580,000. Potency, µM (series often up to 108 µM), without a hit: top-dose activity change, negative = inhibition, hits mostly inhibitors. Polyunsaturated fatty acid lipoxygenase ALOX12 (Homo sapiens), P18054. AID 1671190, 2021; further: on the % scale 0 is the no-effect control and ±100 the full control effect
Target sequence (P18054 whole entry, looked up): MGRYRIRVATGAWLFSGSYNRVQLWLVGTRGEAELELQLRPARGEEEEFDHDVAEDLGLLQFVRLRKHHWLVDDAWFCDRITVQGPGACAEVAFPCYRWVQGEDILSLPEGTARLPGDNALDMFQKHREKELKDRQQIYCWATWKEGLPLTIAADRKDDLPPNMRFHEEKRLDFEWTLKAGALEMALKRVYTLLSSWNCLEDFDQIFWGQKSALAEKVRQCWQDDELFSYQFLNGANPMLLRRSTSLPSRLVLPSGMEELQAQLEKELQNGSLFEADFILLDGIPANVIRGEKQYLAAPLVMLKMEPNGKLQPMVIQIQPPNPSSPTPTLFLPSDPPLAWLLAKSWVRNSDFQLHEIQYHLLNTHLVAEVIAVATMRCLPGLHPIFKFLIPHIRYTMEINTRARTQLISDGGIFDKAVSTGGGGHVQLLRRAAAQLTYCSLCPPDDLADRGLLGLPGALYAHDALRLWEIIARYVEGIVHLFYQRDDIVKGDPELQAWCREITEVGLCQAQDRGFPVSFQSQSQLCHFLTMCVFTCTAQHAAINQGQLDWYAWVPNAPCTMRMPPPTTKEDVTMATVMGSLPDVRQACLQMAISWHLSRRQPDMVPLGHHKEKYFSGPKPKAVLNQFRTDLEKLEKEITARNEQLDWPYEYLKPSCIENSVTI
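Purified human 12hLO (150 nM final) in 25 mM Hepes, 0.01% Triton X-100, pH 7.0 was preincubated 15 min at room temperature with compound. Then 40 uM arachidonic acid was added, 30 min. Hydroperoxide was read by Fe-XO absorbance ratio 573/405 nm.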
Rango release inh = qHTS Assay for Inhibitors of RanGTP induced Rango (Ran-regulated importin-beta cargo) - Importin beta complex dissociation; Snurportin-1 (Homo sapiens) + GTP-binding nuclear protein Ran (Homo sapiens) + Importin …; Biochemical FRET Rango-importin beta, RanGTP-induced dissociation; Potency, µM (series often up to 46.1 µM), for inactives: at the highest dose activity change, negative = inhibition; hit rate 0.071% among 340,000; AID 540253, 2011; calls by dose curve; further: % of control where 0% means no effect; nearly all actives have a fitted effect of over 45% in size
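Quantitative HTS using a FRET biosensor: 0.1 uM Rango, 0.25 uM importin beta, 0.6 uM Ran, 2 mM GTP, 0.2 uM RCC1 final, PBS with DTT, Tween-20 and BSA. Post-read taken 45 min after Ran addition.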
TDP1 block = qHTS Assay for Inhibitors of Tyrosyl-DNA Phosphodiesterase (TDP1); recombinant TDP1, AlphaScreen DNA substrate cleavage; AID 485290, 2010; Potency, µM (series often up to 130 µM), for inactives: at the top dose activity change, negative = inhibition, usual class: inhibitors; Tyrosyl-DNA phosphodiesterase 1 (Homo sapiens), Q9NUW8; hit rate 0.28% among 350,000; further: on the % scale 0 is the no-effect control and ±100 the full control effect; nearly all actives have a fitted effect of over 40% in size
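Recombinant human Tdp1 (E. coli-expressed, 1 nM final) preincubated with compounds 15 min at room temperature, then 5'-biotin/3'-phosphotyrosine-FITC DNA substrate (15 nM final) added for 5 min. AlphaScreen beads (10 ug/ml final) added 10 min; cleavage lowers signal.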
Rango complex inh = qHTS Assay for Inhibitors of Rango (Ran-regulated importin-beta cargo) - Importin beta complex formation | Rango CFP/YFP FRET sensor + importin beta, 45 min | Importin subunit beta-1 (Homo sapiens), Q14974 | Potency, µM (series often up to 92.2 µM), without a hit: at the highest dose inhibition of complex formation | hit rate 0.031% among 340,000; calls by dose curve;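 further: 0% = DMSO wells and 100% = buffer wells lacking importin beta; nearly all actives have a fitted effect of over 15% in size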
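FRET biosensor Rango (snurportin 1 IBB between N-terminal EYFP and C-terminal Cerulean), 50 nM in PBS/1 mM DTT/0.02% Tween-20/0.1% BSA, preincubated 5 min RT with compound; 0.125 microM importin beta added, 45 min RT, CFP/YFP FRET ratio read.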
PTAP TSG101 blk = qHTS Assay for Iinhibitors of HIV-1 Budding by Blocking the Interaction of PTAP/TSG101 | Tumor susceptibility gene 101 protein (Homo sapiens), Q99816 | Fluorescence polarization, FITC-PTAP peptide / Tsg101 binding | Potency, µM (highest dose often 115 µM), for the others: top-dose activity change, negative = inhibition, hits mostly inhibitors | 340,000 tested, under 10 active | AID 493005, 2010; active means well fitted inhibition curve with a large enough effect in the main read-out, with a control signal flat, not every such curve was filed as active; inconclusive means small, poorly fitted or top-dose-only effect, or effect the other way, or a change in a side signal; inactive means no such curve, though single readings can be large or run the other way; further: % of control where 0% means no effect
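Steps: Tsg101 binding domain dispensed (10 uM final), compounds pinned in DMSO, FITC-labeled PTAP-motif peptide added (50 nM final); after 20 min binding at room temperature, polarization measured.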
An asterisk follows results filed as active; ? = inconclusive; . = no result given; ! = a repeat was not active; [ ] = remark or other dose. Unless noted, the call rests on the fitted dose curve; in most records, active means well fitted curve in the direction sought with a large enough effect; inconclusive means small, poorly fitted or top-dose-only effect, or another doubt; inactive means no such curve, though single readings can be large; an effect the other way counts as inactive or inconclusive. Potency means the concentration at half of the fitted maximal effect.

SMILES | ClpP mod | 12-LOX inh | Rango release inh | TDP1 block | Rango complex inh | PTAP TSG101 blk
COC(=O)C1=C(C)N(Cc2ccc(Br)cc2)C(=S)NC1c1cccc(Br)c1 (stereo unspecified) | . | 40µM* | . | . | . | .
Fc1ccc(-c2noc(CSc3nc4ccccc4o3)n2)cc1 | . | 8% | . | . | . | .
CC(C)(C)NC(=O)c1cc2cc(Br)ccc2oc1=O | . | 3% | . | . | . | .
CC(C)(C)NC(=O)C[C@@H]1CCNC[C@@H]1Cc1cc(-c2ccc(C(C)(C)C)cc2)on1 | . | 35µM* | . | . | . | .
Fc1ccc(/C=C/c2nc3cc(-c4ccccc4)ccc3o2)cc1 | . | 9% | . | . | . | .
O=C(OCC(=O)c1c[nH]c2ccccc12)c1ccc(O)cc1 | . | 43% | . | . | . | .
Cc1nc(-c2ccc(O)c(O)c2)cs1 | 1% | 7.1µM* | 2% | 2% | 3% | 1%
CCN1C(=O)N/C(=C/c2ccc(C)o2)C1=O | -2% | -11% | -8% | -15% | 0% | -2%
COc1cccc(CN2CCC3(Cc4ccccc4NC3=O)C2)c1 (stereo unspecified) | . | 40µM* | . | . | . | .
COc1ccc(CNC(=S)N/N=C(\C)c2ccc(OC)cc2)cc1 | . | ? | -4% | 11% | -2% | 0%
Cc1cccc(-n2cc[nH]c2=S)c1C | 1% | 50µM* | 4% | -14% | -2% | 0%
C/C(=N\NC(=O)c1ccccc1O)c1ccc(NC(=O)Cc2ccccc2)cc1 | -7% | 497% | -12% | 56µM* | 1% | -2%
CC(C)Cn1cc(C(=O)NCc2cccs2)c2c3ccccc3n(C)c2c1=O | 10µM* | -13% | -18% | -3% | 0% | -9%
CCN(CC)CC(=O)Nc1cc(N(C)C)nc2ccccc12 | . | 0% | -11% | -9% | 0% | -4%
COCC(=O)Nc1cc(C(=O)N2CCc3ccccc3C2)c2c(c1)nc(-c1ccncc1)n2C | . | -4% | . | . | . | .
O=C(Cc1ccccc1)NC(=S)Nc1ccc(OC(F)F)cc1 | . | 35µM* | -6% | . | -5% | 0%
O=C(CSc1nnc(C2CC2)o1)c1c[nH]c2ccccc12 | . | 1% | . | . | . | .
O=C(Cn1nnc(-c2ccc(F)cc2)n1)N1CCOCC1 | . | -14% | . | . | . | .
CC(C)c1noc(CNC(=O)C2CCC(=O)N(CCN3CCOCC3)C2)n1 (stereo unspecified) | . | -22% | . | . | . | .
CN1C(=O)C(CC(=O)N2CCC(N)CC2)(Cc2ccccc2)c2ccccc21 (stereo unspecified) | . | -6% | . | . | . | .
CC(NC(=O)OCc1ccccc1)C(=O)Oc1cc2oc(=O)cc(-c3ccccc3)c2cc1Cl (stereo unspecified) | 25µM* | -14% | ? | -1% | ? | -4%
Cn1ccc(NC(=O)c2ccc3c(c2)NC(C)(CCCCc2ccccc2)CO3)n1 (stereo unspecified) | . | -12%[176 µM] | . | . | . | .
COc1ccc(S(=O)(=O)CC(=O)c2cc3cc(Br)ccc3oc2=O)cc1 | 0% | 7.9µM* | -26% | 6% | ? | 1%
O=c1[nH]c2cc3c(cc2cc1CN(CCO)S(=O)(=O)c1ccccc1Cl)OCCO3 | 28µM* | -17% | 6% | 4% | 4% | -4%
CN(C)C(=O)c1ccc(-c2cc(-n3ccnc3)ncn2)cc1 | . | 25µM* | . | . | . | .
SMILES | ClpP mod | 12-LOX inh | Rango release inh | TDP1 block | Rango complex inh | PTAP TSG101 blk
COc1cc(SC)ccc1C(=O)OCC(=O)NCC(C)C | 40µM* | -11% | 3% | 4% | -4% | 0%
Cn1c(=O)c2[nH]c(N3CCN(C(=O)CN4CCN(c5ccccc5)CC4)CC3)nc2n(C)c1=O | . | -2% | . | . | . | .
CCOC(=O)C1=C(Cc2ccc(OC)cc2)C(=O)c2ccccc2C1=O | 2% | . | ? | 11% | ? | -5%
COCCN1C(=O)c2ccccc2C(C(=O)NCc2ccco2)C12CCCC2 (stereo unspecified) | . | 51% | . | . | . | .
CCn1c(-c2ccccc2O)n[nH]c1=S | -5% | -20% | -7% | -3% | 0% | -1%
CC(C)CN1C(=O)c2ccc(NC(=O)c3cccs3)cc2C1=O | 28µM* | 22% | -9% | 6% | -2% | .
COc1ccc2ccccc2c1/C=N/NC(=S)Nc1cc(S(=O)(=O)N2CCOCC2)ccc1N1CCOCC1 | ? | 1% | -12% | 5% | ? | -3%
Cc1cc(C)nc(SCc2ccc(C(=O)NNC(=O)Nc3cccc(Cl)c3)cc2)n1 | 35µM* | -28% | -5% | 8% | -1% | -1%
CCN1C=C(C(=O)OC)C(c2cccc(OC)c2OC)C(C(=O)OC)=C1 | 32µM* | -6% | ? | -11% | ? | -5%
O=C(c1ccc(F)c(S(=O)(=O)N2CCOCC2)c1)N1CCN(c2ccc(F)cc2)CC1 | 0% | 0% | 8% | 5% | -2% | 0%
Cc1ccc(-c2ncc3c(n2)OCCN(c2ccccc2)C3=O)cc1F | . | 2%[176 µM] | . | . | . | .
Cc1ccc(NC(=O)Cn2c(O)c(N=NS(=O)(=O)c3ccc(C)cc3)c3ccccc32)cc1 | -7% | 14µM* | 7% | -3% | 1% | -5%
CCCc1ncc(C(O)c2ccc(OC)c(OC)c2)n1C (stereo unspecified) | . | -10% | . | . | . | .
CCCC(=O)NNc1cc(=O)c2c(=O)n(C)c(=O)n(C)c2[nH]1 | -2% | 16µM* | 0% | 8% | -1% | -6%
NC(=S)NN=Cc1ccc(-c2ccc(S(=O)(=O)Nc3ncccn3)cc2)o1 | -3% | ? | ? | 10µM* | ? | -4%
O=C(c1cccc(Cl)c1)N1CCC2(CC1)NC(=O)N(c1ccccc1Cl)N2 | . | 1.6µM* | . | . | . | .
S=C(NCc1ccco1)NCc1ccco1 | -1% | 32µM* | -5% | . | -4% | 1%
CC(C)NC(=O)N[C@H]1CCN2C(=O)c3cc(-c4ccc(Cl)cc4)ccc3NC(=O)[C@H]12 | . | -2%[176 µM] | . | . | . | .
COc1ccc(S(=O)(=O)Nc2ccccc2C(=O)Nc2nc(-c3ccc(F)cc3)cs2)cc1OC | 16µM* | -18% | -4% | 8% | -2% | -11%
COc1ccc(Br)cc1CN1CCN(C(=O)c2ccco2)CC1 | -2% | 0.5µM* | 9% | . | 0% | -5%
